# High-throughput results as filed in PubChem BioAssay.
# SIRT5 block: SIRT5 desuccinylase inhibitors, primary screen, biochemical, fluorescence imaging, single point, set 5 | inhibition, % at 15 µM | NAD-dependent protein deacylase sirtuin-5, mitochondrial (Homo sapiens), Q9NXA8 | Purified SirT5, succinyl-peptide AMC, trypsin-coupled fluorescence | 330,000 compounds, 1.1% hits; in the data active = inhibition above about 15%
# ERAP1 HTS inh: human ERAP1 aminopeptidase inhibitors, primary screen, biochemical, single point, plate reader; 340,000 compounds, 0.15% hits; AID 652197, 2013; recombinant ERAP1, Leu-AMC fluorescence, 60 min; inhibition, % at 10.7 µM; Endoplasmic reticulum aminopeptidase 1 (Homo sapiens), Q9NZ08;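 active = mean replicate inhibition of at least 30%, or all replicates individually reaching that 30% level; inactive = mean below 30% and not every replicate reaching it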;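 note: 0% = neutral control wells and 100% = L-leucinethiol positive control wells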
# FGF22 binding: binders of human FGF22 protein, primary screen, FGF22 synaptogenesis inhibitor project, biophysical, thermal shift, single point. 340,000 compounds, 1.5% hits. Fibroblast growth factor 22 (Homo sapiens), Q9HCT0. recombinant FGF22 thermal shift, SYPRO orange fluorescence; percent of sucrose octasulfate shift, DMSO zero. activity (Tm shift, normalised), % at 9.99 µM;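 active = mean Tm shift, scaled 0 neutral to 100 positive control, at about 1.3% or above, every replicate too, limit read from the data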
# Target sequence (Q9HCT0 whole entry, looked up): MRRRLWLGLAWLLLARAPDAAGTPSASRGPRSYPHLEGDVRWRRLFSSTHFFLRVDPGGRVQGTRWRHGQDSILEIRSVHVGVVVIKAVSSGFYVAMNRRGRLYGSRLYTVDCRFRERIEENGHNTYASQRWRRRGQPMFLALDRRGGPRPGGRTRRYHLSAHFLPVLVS
# INS-1E GSIS act: GLuc luminescence reporter in INS-1E cells, primary screen for activators of glucose-dependent secretion of insulin. INS-1E GLuc reporter insulin secretion, 2-3 h. activation, % at 16.6 µM. 370,000 compounds, 0.61% hits. AID 743287, 2014;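 active = lowest replicate activation of at least 40%, so every replicate reaches that level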;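 note: 0% = median of neutral control wells and 100% = median of IBMX positive control wells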
# Casp6 inh: human caspase-6 inhibitors, primary screen, biochemical, VEID-R110 fluorescence, single point, set 2; P55212; purified caspase-6, Z-VEID-R110 cleavage fluorescence; 350,000 compounds, 0.53% hits; inhibition, % at 12.5 µM; AID 686996, 2013;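 active = mean inhibition across replicates at least about 35%, with every replicate also reaching that limit, limit read from the data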;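 note: 0% = median of neutral control wells and 100% = no fluorescence left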
# Target sequence (P55212 24-179 limits assumed): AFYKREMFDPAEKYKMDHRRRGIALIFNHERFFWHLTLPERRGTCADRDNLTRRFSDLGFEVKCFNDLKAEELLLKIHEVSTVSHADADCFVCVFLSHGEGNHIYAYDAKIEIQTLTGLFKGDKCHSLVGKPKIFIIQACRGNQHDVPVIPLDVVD
# Target sequence (P55212 194-293 limits assumed): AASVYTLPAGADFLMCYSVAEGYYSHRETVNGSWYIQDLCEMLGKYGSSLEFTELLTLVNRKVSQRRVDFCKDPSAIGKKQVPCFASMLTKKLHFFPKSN
# The depositor's hits bear a star; · = no result given. Sampled rows, rich in hits. Any-hit rate of the full collection: about 3.3%.
SMILES,SIRT5 block,ERAP1 HTS inh,FGF22 binding,INS-1E GSIS act,Casp6 inh
C[C@@H]1CCCCO[C@@H](CN(C)Cc2ccc(C(=O)Nc3ccccc3N)cc2)[C@@H](C)CN([C@H](C)CO)C(=O)c2cc(NC(=O)Nc3ccc(C(F)(F)F)cc3)ccc2O1,·,0.0,-0.4,-11.2,1.7
CCCCCNC(=O)C(c1cc2ccccc2o1)n1c(=O)c(-c2ccccc2)nc2ccccc21 (centres undefined),18.9*,-0.9,0.1,28.0,-3.1
COc1ccccc1C(OC(=O)c1cccs1)C(=O)NCC1CCCO1 (centres undefined),·,·,·,56.9*,·
CCOC(=O)Cc1ccc(NC(=O)c2cccc([N+](=O)[O-])c2)cc1,-4.0,-0.5,-0.2,-4.7,0.3
C[C@H](CO)N1C[C@H](C)[C@@H](CN(C)Cc2ccc(Cl)c(Cl)c2)OCCCC[C@H](C)Oc2ccc(NS(=O)(=O)c3cccs3)cc2C1=O,19.3*,-3.9,-0.4,-15.6,-2.4
C[C@@H]1CN([C@@H](C)CO)C(=O)c2cc(NS(=O)(=O)c3cccs3)ccc2O[C@@H]1CN(C)Cc1ccc(Cl)c(Cl)c1,17.6*,1.2,-0.6,-41.4,1.7
CN(C)CCCNC(=O)[C@H]1[C@H](CO)[C@H]2Cn3c(ccc(-c4ccncc4)c3=O)[C@@H]1N2C(=O)CC1CC1,-48.8,-1.8,-0.1,0.2,-37.2
CCCCCCC[C@H](N)[C@H](O)C(=O)N(C)[C@@H](CCS(C)=O)C(=O)N[C@@H](Cc1ccc(O)cc1)C(=O)N[C@@H](Cc1ccc(O)cc1)C(=O)O (some centres undefined),·,50.4*,0.0,·,-0.3
O=C(Nc1ccccc1F)N[C@@H]1CC[C@@H](CCNC(=O)C2CCOCC2)O[C@@H]1CO,0.9,-0.2,0.0,9.0,2.6
CCC(=O)N1C[C@H](O)COC[C@@H]2O[C@@H](CC(=O)N3CCCCC3)CC[C@H]21,-2.1,-0.9,-0.1,9.2,-2.3
COc1cc(/C=C/C(=O)O)cc(S(=O)(=O)NC2CCCC2)c1OC,-3.0,·,-0.4,1.0,-1.3
O=C(Oc1cccc(C(=S)N2CCOCC2)c1)c1ccc([N+](=O)[O-])cc1[N+](=O)[O-],101.4*,2.6,0.5,-7.3,-3.9
CO[C@@H]1CN(C)C(=O)c2ccc(NC(=O)c3ccno3)cc2OC[C@H](C)NC[C@H]1C,2.5,-8.1,·,20.0,-1.0
CCC(=O)c1ccc(N2CCC(C)CC2)c(F)c1,-0.3,0.6,-0.2,1.7,-0.8
N#C[C@H]1[C@@H](c2ccc(C3=CCCCC3)cc2)[C@H](CO)N1C(=O)Cc1ccncc1,1.9,1.2,0.1,2.4,-1.1
Cc1nn(-c2ccccc2Cl)c(Cl)c1/C=C(\C#N)C(N)=O,-4.1,2.5,0.2,63.7*,-0.2
CC(=O)N1CCN(c2ccccc2NC(=O)c2ccc(Br)o2)CC1,27.1*,-2.4,0.0,16.8,8.9
COc1ccc(C(=O)C2CCN(CC(=O)Nc3cc(C)cc(C)c3)CC2)cc1,-2.3,-6.8,0.0,-11.5,1.1
Cc1ccc(S(=O)(=O)Nc2ccc3c(c2)C(=O)N([C@@H](C)CO)C[C@@H](C)[C@H](CN(C)S(=O)(=O)c2ccc(F)cc2)OCCCC[C@@H](C)O3)cc1,18.2*,0.0,-0.1,0.6,0.2
CC(C)NC(=O)Nc1ccc2c(c1)CC(=O)N(C)C[C@@H](C)[C@H](CN(C)C(=O)NC(C)C)O2,·,·,·,21.6,·
CCOc1ccc(CN(C)CC(=O)Nc2cc(C)c(C)cc2[N+](=O)[O-])cc1,-1.8,-1.9,43.1*,-11.5,-1.4
CC1=NN(c2ccc(Cl)c(C(=O)O)c2)C(=O)C1,-2.5,8.2,0.0,7.1,81.8*
CC1(C)Cc2ccccc2C(C(Cc2ccccc2)C(N)=O)=N1 (centres undefined),-1.2,0.2,43.0*,0.1,4.6
O=C(NC1=C(Nc2ccc(Cl)cc2)C(=O)c2ccccc2C1=O)c1ccccc1,-0.3,-0.5,-0.3,·,23.0
Cc1n[nH]c(=O)nc1N/N=C/c1ccco1,1.8,-1.8,44.1*,-0.7,2.0
SMILES,SIRT5 block,ERAP1 HTS inh,FGF22 binding,INS-1E GSIS act,Casp6 inh
C[C@H](CO)N1C[C@H](C)[C@H](CN(C)C(=O)Nc2ccccc2)OCCCC[C@H](C)Oc2ccc(NC(=O)Nc3cccc4ccccc34)cc2C1=O,-2.1,1.3,·,13.1,0.2
NNC(=O)c1cccc(O)c1,·,·,·,43.4*,·
CNC[C@H]1Oc2ccc(NS(=O)(=O)c3ccccc3)cc2CC(=O)N([C@@H](C)CO)C[C@H]1C,-5.5,1.4,0.0,-4.9,-1.6
C[C@H](CO)N1C[C@H](C)[C@@H](CN(C)S(=O)(=O)c2cn(C)cn2)OCc2ccccc2-c2ccccc2C1=O,3.0,-3.4,0.1,7.2,-0.2
C[C@@H]1CN([C@H](C)CO)C(=O)c2cccc(NS(=O)(=O)c3cccs3)c2O[C@H]1CN(C)S(=O)(=O)c1ccc(F)cc1,-3.8,1.6,0.2,10.6,0.9
O=C(Nc1ccccc1)Nc1cccc(C(F)(F)F)c1,-1.4,-0.9,43.7*,0.7,1.6
CC(C)CC1NC(=O)N(Cc2cc(=O)n3ccsc3n2)C1=O (centres undefined),·,-3.0,0.1,14.8,2.8
COc1cc(C(=O)NC(=S)Nc2ccc(NC(=O)c3ccco3)cc2)cc(OC)c1OC,·,·,·,3.9,·
COc1ccccc1C(=O)NC(=S)Nc1ccc2[nH]c(=O)[nH]c2c1,-3.3,-1.4,-0.3,44.5*,-2.0
O=C(O)[C@H]1Cc2ccccc2CN1S(=O)(=O)c1ccc(F)cc1,-4.5,0.2,0.2,·,3.1
CN(C)CC#Cc1ccc([C@@H]2[C@H]3CN(C(=O)c4cccc(F)c4)CC(=O)N3[C@H]2CO)cc1,-9.5,-3.7,·,12.6,-14.8
CCOc1cc(/C=N/NC(=O)CCn2nc(C)cc2C)ccc1O,1.3,0.7,-0.4,53.0*,5.5
O=C(Nc1nccs1)c1cc2cc(Cl)ccc2oc1=O,20.6*,1.0,0.0,-6.0,-0.8
O=C(Nc1nccs1)c1cnccn1,·,·,·,8.0,·
C[C@@H]1CN([C@H](C)CO)C(=O)c2cc(NS(=O)(=O)c3ccc(F)cc3)ccc2O[C@@H]1CN(C)Cc1ccc(-c2ccccc2)cc1,15.9*,0.1,0.3,1.4,3.4
COc1ccc2c(c1)c(CC(=O)Nc1cccc(S(N)(=O)=O)c1)c(C)n2C(=O)c1ccc(Cl)cc1,16.9*,·,0.1,6.3,-0.4
